In PubChem BioAssay (NCATS):
Records with an inconclusive call do not appear. A call without a number means that no potency is given here. Active and inactive are the calls of the source. Calls follow the shape of the dose curve; as a rule, active = well fitted curve in the direction sought with a large enough effect; inconclusive = small, poorly fitted or top-dose-only effect, or another doubt; inactive = no such curve, though single readings can be large; an effect the other way counts as inactive or inconclusive.

What was measured:
[1] = biological target: Voltage-gated inwardly rectifying potassium channel KCNH2 (Homo sapiens) (UniProt Q12809); test: qHTS Assay for Small Molecule Inhibitors of the Human hERG Channel Activity (AID 588834);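 also: lower thallium flux fluorescence means stronger hERG block; nearly all actives have a fitted effect of over 50% in size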; also: potency is read from the fitted curve at half-maximal effect
Voltage-gated inwardly rectifying potassium channel KCNH2 (Homo sapiens), sequence (Q12809 whole entry, looked up): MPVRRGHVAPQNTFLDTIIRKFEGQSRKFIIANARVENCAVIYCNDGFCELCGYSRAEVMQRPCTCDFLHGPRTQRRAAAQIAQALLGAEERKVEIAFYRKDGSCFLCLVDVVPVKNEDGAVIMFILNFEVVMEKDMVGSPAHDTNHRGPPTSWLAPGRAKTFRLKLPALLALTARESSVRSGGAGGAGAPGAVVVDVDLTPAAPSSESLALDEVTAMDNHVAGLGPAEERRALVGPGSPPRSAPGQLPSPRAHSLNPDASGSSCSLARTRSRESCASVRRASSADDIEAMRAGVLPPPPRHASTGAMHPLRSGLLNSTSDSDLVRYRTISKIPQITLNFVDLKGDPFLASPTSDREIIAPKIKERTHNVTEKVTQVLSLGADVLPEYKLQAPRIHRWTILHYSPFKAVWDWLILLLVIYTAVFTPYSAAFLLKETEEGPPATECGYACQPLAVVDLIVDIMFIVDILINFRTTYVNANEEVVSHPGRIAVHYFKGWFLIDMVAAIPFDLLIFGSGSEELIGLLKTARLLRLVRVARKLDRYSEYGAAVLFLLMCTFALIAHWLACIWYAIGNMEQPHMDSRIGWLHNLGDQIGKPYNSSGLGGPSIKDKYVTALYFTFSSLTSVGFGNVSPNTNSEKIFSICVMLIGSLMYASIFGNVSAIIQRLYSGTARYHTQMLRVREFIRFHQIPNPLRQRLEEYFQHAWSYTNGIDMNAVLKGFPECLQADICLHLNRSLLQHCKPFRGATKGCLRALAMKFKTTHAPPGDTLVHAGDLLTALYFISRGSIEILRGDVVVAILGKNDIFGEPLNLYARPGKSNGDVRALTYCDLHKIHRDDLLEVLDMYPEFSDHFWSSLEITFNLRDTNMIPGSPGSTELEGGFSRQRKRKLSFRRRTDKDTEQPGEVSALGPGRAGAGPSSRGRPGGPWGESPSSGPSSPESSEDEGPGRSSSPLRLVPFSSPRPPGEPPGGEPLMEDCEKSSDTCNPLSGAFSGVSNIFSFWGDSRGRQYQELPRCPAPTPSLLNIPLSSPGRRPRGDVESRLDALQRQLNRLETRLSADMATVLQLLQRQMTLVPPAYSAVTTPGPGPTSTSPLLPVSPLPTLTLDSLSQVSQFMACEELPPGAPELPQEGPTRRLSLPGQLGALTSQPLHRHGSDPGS
Method in brief: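 Concentration-response qHTS measuring drop in thallium-sensitive dye signal. U2OS cells carrying BacMam hERG; compound exposure ~10 min, then stimulation buffer and 2 min read at 1 sec intervals.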

[2] = qHTS of Trypanosoma Brucei Inhibitors: LOPAC Validation (AID 624147)
Method in brief: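 In this concentration-response screen, enzyme-free wells defined baseline while DMSO plates tracked drift. Each reaction combined TbPYK, substrate, compound and 130 uM ADP for 45 min at room temperature. Kinase-Glo Plus luminescence gave the signal.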

[3] = biological target: Glucagon-like peptide 1 receptor (Homo sapiens) (UniProt P43220); test: qHTS of GLP-1 Receptor Agonists: LOPAC Validation (AID 624148);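 also: higher luminescence signal means agonism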
Glucagon-like peptide 1 receptor (Homo sapiens), sequence (P43220 whole entry, looked up): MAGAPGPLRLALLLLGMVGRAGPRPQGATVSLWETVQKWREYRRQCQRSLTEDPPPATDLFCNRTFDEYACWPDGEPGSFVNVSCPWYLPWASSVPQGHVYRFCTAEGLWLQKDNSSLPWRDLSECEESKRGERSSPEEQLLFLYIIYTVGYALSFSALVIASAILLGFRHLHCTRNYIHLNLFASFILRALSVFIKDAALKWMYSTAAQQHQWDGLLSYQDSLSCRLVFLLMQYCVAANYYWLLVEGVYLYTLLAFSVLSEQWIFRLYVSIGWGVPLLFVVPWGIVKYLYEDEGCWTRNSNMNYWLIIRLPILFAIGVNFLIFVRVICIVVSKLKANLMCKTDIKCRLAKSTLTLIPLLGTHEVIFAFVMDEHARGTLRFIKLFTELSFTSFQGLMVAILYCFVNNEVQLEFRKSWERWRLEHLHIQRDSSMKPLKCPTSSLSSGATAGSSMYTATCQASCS
Method in brief: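 HEK293 cells stably co-expressing a cAMP-responsive luciferase reporter and a hypersensitive GLP-1R were plated 12 h at 37 °C and exposed to compounds for 4-6 hr at 37 °C, 5% CO2. Luminescence was read 12 min after adding detection reagent.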

[4] = qHTS of Nrf2 Activators: LOPAC Validation (AID 624149)
Method in brief: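 Luminescence read-out of ARE-luciferase activation: AREc32_Fluc cells treated with compounds for 24 hr at 37 deg C, then lysed with Steady-Glo for 30 min at room temperature before reading.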

[5] = HTS Assay for Allosteric Antagonists of the Human D2 Dopamine Receptor: Hit Validation in HTRF (AID 624455);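 also: stable D1 dopamine receptor cell line scored for blocking the D1 response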
Method in brief: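 First, antagonism was screened by calcium flux in a force-coupled, inducible Hek293 Trex D2 line challenged with EC80 dopamine. Hits then went into an HTRF assay in cells stably expressing D1, testing inhibition of the D1 response.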

[6] = biological target: Glutaminase kidney isoform, mitochondrial (Homo sapiens) (UniProt O94925); test: qHTS for Inhibitors of Glutaminase (GLS): LOPAC Validation (AID 624146); also: nearly all actives have a fitted effect of over 60% in size; also: potency is read from the fitted curve at half-maximal effect
Glutaminase kidney isoform, mitochondrial (Homo sapiens), sequence (O94925 whole entry, looked up, canonical isoform): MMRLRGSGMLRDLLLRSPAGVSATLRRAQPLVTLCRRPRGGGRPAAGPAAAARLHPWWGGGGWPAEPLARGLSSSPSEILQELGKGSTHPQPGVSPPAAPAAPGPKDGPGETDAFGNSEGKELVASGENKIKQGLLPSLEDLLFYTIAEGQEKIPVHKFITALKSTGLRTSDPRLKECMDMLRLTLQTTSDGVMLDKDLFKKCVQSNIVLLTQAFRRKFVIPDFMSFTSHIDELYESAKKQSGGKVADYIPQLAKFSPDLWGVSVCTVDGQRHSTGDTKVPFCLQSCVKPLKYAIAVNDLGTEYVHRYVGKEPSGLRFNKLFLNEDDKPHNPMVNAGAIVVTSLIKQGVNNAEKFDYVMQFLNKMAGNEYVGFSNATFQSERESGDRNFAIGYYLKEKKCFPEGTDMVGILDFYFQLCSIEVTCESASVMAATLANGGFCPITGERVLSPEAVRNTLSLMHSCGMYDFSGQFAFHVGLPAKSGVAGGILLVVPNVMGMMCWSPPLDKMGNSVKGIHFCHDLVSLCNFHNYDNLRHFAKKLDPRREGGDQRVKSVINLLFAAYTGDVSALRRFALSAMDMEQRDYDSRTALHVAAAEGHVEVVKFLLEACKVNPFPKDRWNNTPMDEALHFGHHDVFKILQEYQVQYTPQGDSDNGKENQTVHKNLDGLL
Method in brief: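 hKGA in 45 mM KH2PO4 pH 8.2, 0.02% Tween-20 with pin-transferred compounds; 1 mM L-glutamine (stock) plus glutamate oxidase/HRP/Amplex Red coupling added. Fluorescence read initially and after 30 min at RT.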

## N#CC(C#N)=C(N)/C(C#N)=C/c1ccc(O)cc1
[1]
  Potency: inactive
[2]
  Potency: inactive
[3]
  Potency: inactive
[4]
  Potency: inactive
[5]
  Potency: inactive

## Oc1ccc(Cn2cc[nH]c2=S)cc1
[1]
  Potency: inactive
[6]
  Potency: inactive
[3]
  Potency: inactive
[4]
  Potency: inactive
[5]
  Potency: inactive

## CN(C)S(=O)(=O)c1ccc2c(c1)/C(=C/c1cc3c([nH]1)CCCC3)C(=O)N2
[1]
  Potency: 7940 nM (active)
[6]
  Potency: inactive
[2]
  Potency: inactive
[4]
  Potency: inactive

## O=C1C2C=CC=CC2=NC(=S)N1CCN1CCC(=C(c2ccc(F)cc2)c2ccc(F)cc2)CC1 (centres undefined)
[1]
  Potency: 316 nM (active)
[6]
  Potency: inactive
[2]
  Potency: inactive
[3]
  Potency: inactive
[5]
  Potency: inactive

## CN(C)C(=O)/N=N/C(=O)N(C)C
[1]
  Potency: inactive
[6]
  Potency: inactive
[3]
  Potency: inactive
[4]
  Potency: inactive
[5]
  Potency: inactive

## CN1CCN(c2nc3cc(C(F)(F)F)ccc3n3cccc23)CC1
[1]
  Potency: 3980 nM (active)
[6]
  Potency: inactive
[2]
  Potency: inactive
[3]
  Potency: inactive
[5]
  Potency: inactive

## Nc1ncnc2c1ncn2C1CCCO1 (centres undefined)
[1]
  Potency: inactive
[6]
  Potency: inactive
[2]
  Potency: inactive
[3]
  Potency: inactive
[5]
  Potency: inactive

## CCCCC[C@H](CC(=O)NO)C(=O)N[C@H](C(=O)N1CCC[C@H]1CO)C(C)C
[1]
  Potency: inactive
[2]
  Potency: inactive
[3]
  Potency: inactive
[4]
  Potency: inactive
[5]
  Potency: inactive

## C[C@H](NC(=O)/C(C#N)=C/c1ccc(O)c(O)c1)c1ccccc1
[1]
  Potency: inactive
[6]
  Potency: 794 nM (active)
[2]
  Potency: inactive
[3]
  Potency: inactive
[5]
  Potency: inactive

## COc1cc2c(CCNC(C)=O)c[nH]c2cc1O
[1]
  Potency: inactive
[6]
  Potency: 2000 nM (active)
[3]
  Potency: inactive
[4]
  Potency: inactive
[5]
  Potency: inactive

## CCN(CC)CCCCCCCCOC(=O)c1cc(OC)c(OC)c(OC)c1
[1]
  Potency: 11200 nM (active)
[6]
  Potency: inactive
[2]
  Potency: inactive
[3]
  Potency: inactive
[5]
  Potency: inactive

## CC(C)C[C@H](NC(=O)C1OC1C(=O)O)C(=O)NCCCCN=C(N)N (some centres undefined)
[1]
  Potency: inactive
[6]
  Potency: inactive
[2]
  Potency: inactive
[3]
  Potency: inactive
[5]
  Potency: inactive

## COC(=O)C1=C(C)NC(C)=C([N+](=O)[O-])C1c1ccccc1C(F)(F)F (centres undefined)
[1]
  Potency: inactive
[6]
  Potency: inactive
[2]
  Potency: inactive
[3]
  Potency: inactive
[5]
  Potency: inactive

## CCN(CC)CCOC(=O)c1cc(Cl)c(N)cc1OC
[1]
  Potency: inactive
[6]
  Potency: inactive
[2]
  Potency: inactive
[4]
  Potency: inactive
[5]
  Potency: inactive

## N[C@@H](CCC(=O)N[C@H](CSN=O)C(=O)NCC(=O)O)C(=O)O
[1]
  Potency: inactive
[6]
  Potency: inactive
[2]
  Potency: inactive
[3]
  Potency: inactive
[5]
  Potency: inactive

## COC(=O)C(C)(N)Cc1ccc(O)cc1 (centres undefined)
[1]
  Potency: inactive
[6]
  Potency: inactive
[2]
  Potency: inactive
[3]
  Potency: inactive
[5]
  Potency: inactive
